VACV Venus inh: vaccinia inhibition (Venus reporter). 330,000 tested, 0.46% active. Potency, µM (titrated, usually from 36.5 µM), inactives show at the top dose activity change, negative = inhibition, usual class: inhibitors. Vaccinia virus Venus reporter expression, fluorescence; calls by dose curve; tested in A549 cells; further: nearly all actives have a fitted effect of over 30% in size
Vaccinia mCherry: inhibitors of vaccinia virus infection (mCherry reporter signal) | Vaccinia virus mCherry reporter infection, fluorescence | Potency, µM (series often up to 36.5 µM), for inactives: at the highest dose activity change, negative = inhibition, most hits filed as inhibitors | 310,000 tested, 0.63% active; calls by dose curve; tested in A549 cells; further: nearly all actives have a fitted effect of over 35% in size
AmpC inh detg: blocks E. coli AmpC beta-lactamase in detergent assay; AID 485294; Potency, µM (series often up to 114 µM), without a hit: at the highest dose activity change, negative = inhibition, hits mostly inhibitors; AmpC hydrolysis of nitrocefin, absorbance 480 nm, 0.01% Triton; 370,000 tested, 0.041% active; P00811;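 further: 0% = no-compound wells and -100% = no-enzyme wells; nearly all actives have a fitted effect of over 25% in size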
Target sequence (P00811 whole entry, looked up): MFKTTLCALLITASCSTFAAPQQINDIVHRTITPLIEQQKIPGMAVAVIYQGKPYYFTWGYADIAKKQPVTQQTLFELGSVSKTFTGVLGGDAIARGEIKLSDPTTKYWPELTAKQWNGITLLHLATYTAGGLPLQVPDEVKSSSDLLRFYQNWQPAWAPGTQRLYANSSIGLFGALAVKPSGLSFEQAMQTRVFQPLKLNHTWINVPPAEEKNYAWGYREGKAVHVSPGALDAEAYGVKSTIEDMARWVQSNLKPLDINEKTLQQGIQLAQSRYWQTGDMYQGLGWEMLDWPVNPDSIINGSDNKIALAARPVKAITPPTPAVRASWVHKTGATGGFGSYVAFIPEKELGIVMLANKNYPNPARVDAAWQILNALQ
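20 mM phosphate pH 7.0 + 0.01% (detergent screen) or 0.0001% Triton X-100; 5.3 nM AmpC reagent; cpd preinc 15 min RT; nitrocefin (800 uM stock) to start; A480 q20 s × 4 min; Activity was normalised to no-enzyme and no-compound control wells.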
AmpC no deterg: AmpC beta-lactamase inhibition without detergent; P00811; AmpC nitrocefin hydrolysis, absorbance 480 nm, 0.0001% Triton; Potency, µM (series often up to 57.1 µM), for inactives: at the highest dose activity change, negative = inhibition, usual class: inhibitors; 330,000 tested, 0.52% active;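 further: plate controls were no compound for no effect and no enzyme for full effect; nearly all actives have a fitted effect of over 20% in size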
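20 mM phosphate pH 7.0 + 0.01% (detergent screen) or 0.0001% Triton X-100; 5.3 nM AmpC reagent; cpd preinc 15 min RT; nitrocefin (800 uM stock) to start; A480 q20 s × 4 min; Activity was normalised to no-enzyme and no-compound control wells.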
* hit, by the source's call; i = inactive; ? = inconclusive; nt = not tested or not shown; [ ] = remark or other dose. Rows were chosen to be rich in hits. Some 1.1% of all compounds tested hit in one or more screens of this group. Unless noted, the call rests on the fitted dose curve; in most records, active means well fitted curve in the direction sought with a large enough effect; inconclusive means small, poorly fitted or top-dose-only effect, or another doubt; inactive means no such curve, though single readings can be large; an effect the other way counts as inactive or inconclusive. Unless noted, on the % scale 0 is the no-effect control and ±100 the full control effect; potency means the concentration at half of the fitted maximal effect.

SMILES	VACV Venus inh	Vaccinia mCherry	AmpC inh detg	AmpC no deterg
O=[N+]([O-])c1cc2cccnc2c2ncccc12	nt	nt	-2%	-8%
CCc1ccc(Nc2n[n+](-c3ccccc3)c(-c3c(Cl)cccc3Cl)s2)cc1	8.9µM*	?	-14%	58%
CC(=O)O[C@H]1C[C@@H]2CC[C@@H]3[C@H](CC[C@]4(C)C(=O)CC[C@@H]34)[C@@]2(C)C[C@@H]1OC(C)=O	4%	2%	?	-11%
Cc1ccc(-c2nnc(N3CCN(c4ccccn4)CC3)c3ccccc23)cc1	18µM*	11µM*	0%	-4%
C=CCC[C@@H](Cc1ccc(F)cc1)C(=O)OC[C@H](Cc1c[nH]c2ccccc12)NC(=O)[C@H](CC=C)CC(=O)N(CCO)Cc1ccccc1	?	?	nt	2%
COCCN=C1N[C@@H](c2cccc(C(F)(F)F)c2)C(C(=O)OC)=C(C)N1Cc1ccccc1	-22%	i	?	67%
Cc1cnc(SCc2ccccn2)nc1C1CCCN(Cc2ccsc2)C1 (stereo not drawn)	-14%	-17%	nt	nt
COc1cccc(Nc2ncnc3nc[nH]c23)c1	-22%	-10%	?	3.2µM*
CCOc1c2c(c(-c3ccc4c(c3)OCO4)c3cc(OC)c(OC)cc13)C(=O)OC2	4µM*	?	nt	nt
CCCC(=O)Nc1ccc(Cl)c(NC(=O)c2cccnc2)c1	-11%	i	-3%	0.16µM*
O=C1N[C@@H](Cc2ccccc2)COC(=O)[C@@H](Cc2ccc(F)cc2)C/C=C\C[C@@H]1CC(=O)N(CCO)Cc1ccccc1	13µM*	?	nt	162%
COc1ccc(NC(=O)C2CCN(S(=O)(=O)c3cccc4cccnc34)CC2)cc1	-6%	i	3%	56µM*
CCn1c(C)nc2cc(NS(=O)(=O)c3ccccc3)cc(C(=O)N3C[C@@H](C)O[C@@H](C)C3)c21	-10%	i	nt	nt
CCCC(=O)NC(c1ccc(Cl)cc1)c1ccc2cccnc2c1O (stereo not drawn)	?	?	-13%	-46%
CCc1ccc(/C=C2\SC(=S)N(CCC(=O)N3CCN(C)CC3)C2=O)cc1	10µM*	?	-13%	-14%
O=C(Oc1c(Cl)cc(Cl)c2cccnc12)c1cccs1	?	?	?	-23%
C=C[C@@H]1CN2CCC1C[C@H]2[C@H](O)c1ccnc2ccc(OC)cc12 (stereo partly drawn)	0%	-8%	nt	nt
O=C(CCCN1C(=O)/C(=C\c2ccccc2)SC1=S)Nc1ccc(O)cc1	28µM*	?	0%	-27%
COc1cc(NC(=O)c2cc(Cl)nnc2Cl)cc(OC)c1OC	nt	nt	2%	-27%
NC(=S)N/N=C/c1c(O)ccc2ccccc12	nt	nt	-3%	-30%
COc1ccc(CCNc2ccc(C(CC(N)=O)NC(=O)c3ccc(Br)cc3)cc2[N+](=O)[O-])cc1 (stereo not drawn)	13µM*	-19%	-5%	-37%
Cc1cc(/C=C2\SC(=S)NC2=O)c(C)n1-c1cccc(O)c1	8%	?	6%	18µM*
COC(=O)C1=C(C)N(Cc2ccccc2)C(=NCc2cccc(C(F)(F)F)c2)N[C@H]1c1cccc(C(F)(F)F)c1	28µM*	10µM*	-7%	2%
COCC(=O)Nc1cc(C(=O)N2CC3CCC2C3)c2c(c1)nc(-c1ccncc1)n2C (stereo not drawn)	-1%	-14%	nt	nt
O=C1C=CC(O)(c2cc(=O)c3c(O)cc(O)cc3o2)C=C1	?	11µM*	?	-19%
SMILES	VACV Venus inh	Vaccinia mCherry	AmpC inh detg	AmpC no deterg
COc1ccc(C)cc1Nc1n[n+](-c2ccccc2)c(-c2ccc(OC)c(OC)c2OC)s1	-10%	?	?	29%
CCC(=O)NC(c1ccc(OC)c(OC)c1)c1cc(Cl)c2cccnc2c1O (stereo not drawn)	?	11µM*	?	13%
O=C(CSc1ncnc2c1oc1ccccc12)Nc1nc2ccccc2s1	?	i	?	0.79µM*
CC(=O)N(Cc1ccc(F)cc1)C1=C(NCCc2ccccc2)C(=O)c2ccccc2C1=O	3.2µM*	2.8µM*	-10%	85%
CCc1c(C(=O)N/N=C/c2cn[nH]c2-c2ccc(F)cc2)csc1C	3%	i	?	16µM*
O=C(c1nc2ncccn2n1)N1CCOc2ccc(C(O)C(c3ccccc3)c3ccccc3)cc2C1 (stereo not drawn)	-2%	-1%	nt	nt
O=C(NCCc1nnc2n1CCN(Cc1c(F)cccc1F)CC2)c1ccco1	-1%	-2%	nt	nt
Cc1ccc(NC(=O)CSc2nc(O)cc(=O)n2-c2ccc(C)cc2)cc1	nt	nt	11%	13µM*
CCOc1cc(CNc2ccc(O)cc2)cc(Br)c1OCc1ccccc1F	-15%	nt	1%	4µM*
C=C1C(=O)C23CCC4C(C)(C(=O)OC)CCCC4(C)C2CCC1(O)C3 (stereo not drawn)	11µM*	7.9µM*	nt	nt
CC(=O)Nc1ccc(NC(=O)C(C)Oc2ccc(Cl)cc2Cl)cc1 (stereo not drawn)	nt	nt	-2%	7%[2.29 µM]
CCCN1C(=O)c2cc(C(=O)NC3CCCCCC3)ccc2C1O (stereo not drawn)	-7%	12%	?	1.4µM*
Cc1ccc(CC(=O)NO)cc1	-12%	-9%	nt	nt
COc1ccc2c(c1)CCc1cnc(-n3ncc(C(=O)NCC(C)(C)CN(C)C)c3C)nc1-2	-27%	?	nt	nt
O/N=C/c1ccccc1Oc1ccc(Cl)cc1	nt	nt	-6%	-33%
C/C(=N\NC(=O)c1ccc(Cl)c(Cl)c1)c1ccccn1	?	1.3µM*	-7%	-13%
CO[C@H]1[C@H](NC(=O)C(C)C)c2ccccc2C12CCN(Cc1c(C)nn(C)c1Cl)CC2	2%	-8%	nt	nt
COc1ccc2ccccc2c1CN1CCCC(n2cc(C(=O)N3CCCC3)nn2)C1 (stereo not drawn)	-1%	-4%	nt	nt
Cc1ccc(C)c(S(=O)(=O)ON2C(=O)c3ccccc3C2=O)c1	-12%	-2%	50µM*	-13%
COC(=O)C1=C(C(=O)OC)SC2(S1)C(C(=O)OC)=C(C(=O)OC)Sc1c2ssc1=O	7.1µM*	7.1µM*	nt	nt
N=C1/C(=C/c2ccc(-c3cccc(C(=O)O)c3)o2)C(=O)N=C2SC(CC(=O)N3CCOCC3)=NN12	nt	nt	-1%	-6%
COC(=O)c1ccccc1NCc1cc(=O)oc2cc(O)c(O)cc12	?	7.1µM*	-6%	-35%
Cc1ccn(CCC(=O)N2CCOc3ccc(C(O)C4CCCCC4)cc3C2)n1 (stereo not drawn)	-5%	-13%	nt	nt
COc1cc(C(=O)N=c2sc3c(C)ccc(OC)c3n2C)cc(OC)c1OC	nt	nt	-6%	-7%
CC(C)(C)NC(=O)CN1CCN(C(=O)CCl)CC1	2.5µM*	?	-1%	-9%
CC1CCCCC1NC(=O)CN1C(=O)NC(Cc2ccccc2)(Cc2ccccc2)C1=O (stereo not drawn)	-7%	-9%	-10%	-11%
Cc1cc(SCC(=O)N/N=C/c2ccc(O)cc2O)nc2ccccc12	?	1.1µM*	2%	-11%
